# Assay results reported in PubChem BioAssay AID1012 (Sanford-Burnham Center for Chemical Genomics, 2008).
# Hit rate of the full screen: of about 200,000 compounds, about 520 (0.26%) were called active.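 The calls were made as follows: active = tissue-nonspecific alkaline phosphatase inhibition above about 50% at 20 µM in the single-dose screen (limit read from the data); inactive = the rest.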 What follows is part of a selection rich in actives, with near analogues and random picks from the rest.
# Biological target: Alkaline phosphatase, tissue-nonspecific isozyme (Homo sapiens) (UniProt P05186)
# Assay: human TNAP enzyme inhibitors, primary screen, biochemical, luminescent, no phosphate acceptor, uHTS (AID 1012);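 also: 0% = DMSO negative control and 100% = EDTA positive control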
# Conditions: purified TNAP, CDP-star luminescence, 30 min; at 20 µM; stronger effect = higher value
# Sequence of Alkaline phosphatase, tissue-nonspecific isozyme (Homo sapiens) (P05186 whole entry, looked up): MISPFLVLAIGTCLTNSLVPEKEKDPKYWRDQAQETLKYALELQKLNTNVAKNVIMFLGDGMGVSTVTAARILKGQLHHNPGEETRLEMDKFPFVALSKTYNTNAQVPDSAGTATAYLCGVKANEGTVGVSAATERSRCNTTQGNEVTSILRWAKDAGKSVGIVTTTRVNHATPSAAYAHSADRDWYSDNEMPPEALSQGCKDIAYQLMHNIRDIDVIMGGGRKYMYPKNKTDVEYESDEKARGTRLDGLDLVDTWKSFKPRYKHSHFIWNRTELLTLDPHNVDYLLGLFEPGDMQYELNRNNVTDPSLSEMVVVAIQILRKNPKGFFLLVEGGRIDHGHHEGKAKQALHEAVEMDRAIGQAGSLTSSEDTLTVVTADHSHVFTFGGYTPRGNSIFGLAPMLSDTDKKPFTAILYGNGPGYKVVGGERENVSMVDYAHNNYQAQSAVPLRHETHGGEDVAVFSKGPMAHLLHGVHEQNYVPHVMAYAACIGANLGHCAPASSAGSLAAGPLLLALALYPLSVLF
row,SMILES,inhibition
1,CCOC(=O)c1c(NC(=O)C2CCN(S(=O)(=O)c3ccc(Cl)cc3)CC2)sc2c1CCCC2,-6% (inactive)
2,CCOC(=O)C1=C(C)NC(=S)NC1c1cccs1 (stereo unspecified),-12.7% (inactive)
3,CS(=O)(=O)n1nc(-c2ccccc2)nc1NCc1ccco1,-1.5% (inactive)
4,Cc1noc(/C=C/N(C)C)c1S(=O)(=O)N1CCCC(C(=O)NCc2ccco2)C1 (stereo unspecified),-12% (inactive)
5,CCCCOc1ccc(N(CC(=O)NC(C)C)C(=O)CCC(=O)Nc2ccccn2)cc1,-3.6% (inactive)
6,CCc1nnc(NC(=O)c2nc3nccc(C)n3n2)s1,-1.7% (inactive)
7,COc1ccc(S(=O)(=O)NCC2CCCN(C(=O)c3occc3C)C2)cc1 (stereo unspecified),-4.9% (inactive)
8,CC(C)(C)C1CCC(OC(=O)CCC(=O)Nc2ccccc2)CC1 (stereo unspecified),-5.1% (inactive)
9,CN(c1ccccc1)S(=O)(=O)c1ccc(Cl)c(C(=O)OCC(N)=O)c1,-4.4% (inactive)
10,CC(C)Cc1nn2c(=O)cc(O)nc2s1,-13.8% (inactive)
11,COc1cc(CNc2ncn[nH]2)ccc1OCc1ccccc1C,-67% (inactive)
12,COc1ccccc1C1=Nc2cccc3cccc(c23)N1,-4.6% (inactive)
13,COc1cccc(NC(=O)CS(=O)(=O)c2cn(CC(=O)N3CCOCC3)c3ccccc23)c1,-14.3% (inactive)
14,O=C(O)C1C2C=CC(O2)C1C(=O)NCCc1cccc(Cl)c1 (stereo unspecified),-9.5% (inactive)
15,COc1ccc(C)cc1NC(=O)NCc1ccccn1,-12.1% (inactive)
16,Cc1c(CCOC(=O)CC23CC4CC(CC(C)(C4)C2)C3)sc[n+]1Cc1ccc([N+](=O)[O-])cc1,-6.1% (inactive)
17,COc1ccc(N2C(=O)CC(Sc3n[nH]c(-c4ccc(C)cc4)n3)C2=O)cc1 (stereo unspecified),43.8% (inactive)
18,Cc1[nH][nH]c(=O)c1C(c1ccc2c(c1)OCO2)c1c(C)[nH][nH]c1=O,45.5% (inactive)
19,Cc1cccc(NC(=S)NCCc2ccc(F)cc2)c1C,-8.2% (inactive)
20,CCC(C)NC(=O)CSC1=Nc2ccccc2C2=NC(CCC(=O)NCc3ccco3)C(=O)N12 (stereo unspecified),-11% (inactive)
21,c1nnc2c3c4c(sc3ncn12)CCC4,-10.6% (inactive)
22,O=C(Nc1ccc(N2CCOCC2)cc1)c1ccc(-c2ccccc2[N+](=O)[O-])o1,8.7% (inactive)

row,SMILES,inhibition
1,Cc1cc(C)n2nc(SCC(=O)NC(=O)NCc3ccco3)nc2n1,-9.4% (inactive)
2,COc1ccc(-c2[nH]ncc2CN(C)Cc2cccnc2)c(F)c1,64.9% (active)
3,CCOc1ccccc1N1CCN(C(=O)COc2ccc3c(C)cc(=O)oc3c2)CC1,-11% (inactive)
4,CCc1[nH]nc(C(=O)N2CCCC(CNS(=O)(=O)c3cccs3)C2)c1C (stereo unspecified),61.5% (active)
5,O=C(CO/N=C/c1ccc(OC(F)F)cc1)NCc1ccc(F)cc1,2.4% (inactive)
6,C=CCN(Cc1nc(-c2cc(OC)c3c(c2)OCO3)oc1C)C1CCS(=O)(=O)C1 (stereo unspecified),-9.3% (inactive)
7,Cc1ccccc1OCCOc1ccc([N+](=O)[O-])cc1/C=N/n1cnnc1,-2.8% (inactive)
8,CCN(c1ccccc1)S(=O)(=O)c1cccc(C(=O)O)c1,-2.9% (inactive)
9,COc1ccc(OC)c(S(=O)(=O)Nc2cccc(-c3ccc4nncn4n3)c2)c1,-5.3% (inactive)
10,CC(C)(C)C1CCC(=NNC(=O)c2cc(-c3ccccc3)n[nH]2)CC1 (stereo unspecified),62.6% (active)
11,CCS(=O)(=O)n1nc(-c2ccccc2)nc1SCc1ccccc1,61.1% (active)
12,CC(=O)NC(Cc1ccccc1)C(=O)NC1CCN(c2ncccc2[N+](=O)[O-])CC1 (stereo unspecified),-1.2% (inactive)
13,CCCC(c1nnnn1C(C)(C)C)N1CCN(Cc2ccccc2)CC1 (stereo unspecified),-1.2% (inactive)
14,COc1ccc(NC(=O)c2cc3nc(-c4ccccc4)cc(C)n3n2)cc1OC,-14.7% (inactive)
15,O=C(COC(=O)CSc1nnc(-c2ccc(Cl)cc2)o1)Nc1cc(Cl)cc(Cl)c1,-10.5% (inactive)
16,O=C(C(=O)N1CCc2ccccc2C1)N1CCc2ccccc2C1,-5.7% (inactive)
17,COc1ccc(-n2c(SC)nc(O)cc2=O)cc1,-11.9% (inactive)
18,Cn1cnnc1Sc1ccc(S(C)(=O)=O)cc1[N+](=O)[O-],-1.9% (inactive)
19,Cc1ccc(NC(=O)c2sccc2C)cc1[N+](=O)[O-],-4.3% (inactive)
20,CC12CCC(C(=O)N(NC(=O)c3ccccc3O)C1=O)C2(C)C (stereo unspecified),3.9% (inactive)
21,CCN1CCN(c2ccc(NC(=O)c3cnccn3)cc2)CC1,-10.4% (inactive)
22,O=C(CSc1nnc(-c2ccncc2)n1-c1ccc(Cl)cc1)Nc1ccc(C(=O)O)cc1,0.2% (inactive)

row,SMILES,inhibition
1,COc1cccc(N(C(=O)C2COc3ccccc3O2)C(C(=O)NC2CCCCC2)c2ccc(O)cc2)c1 (stereo unspecified),0.9% (inactive)
2,O=C(CSC1=Nc2ccccc2C2=NC(CC(=O)NCc3ccco3)C(=O)N12)NCc1ccco1 (stereo unspecified),-27.8% (inactive)
3,COc1ccc(N2C(=O)C(O)C2c2ccc(C)cc2)cc1 (stereo unspecified),-8.2% (inactive)
4,COCC(=O)Nc1cc(C(=O)OC)cc(C(=O)OC)c1,-4.5% (inactive)
5,Cc1ccccc1CC1(CO)CCCN(C(=O)c2cc(-c3ccccc3)no2)C1 (stereo unspecified),-4.5% (inactive)
6,COc1ccc(-c2nc(CN3CCN(c4ncccn4)CC3)c(C)o2)cc1C,-13.8% (inactive)
7,CCN(c1ccccc1)S(=O)(=O)c1ccc2[nH]c(=O)[nH]c2c1,64.9% (active)
8,CCC(=O)Nc1cc(C(F)(F)F)ccc1N1CCCC1,-1.6% (inactive)
9,O=C1COc2ccc(C(=O)COC(=O)C3CC(O)CN3S(=O)(=O)c3ccc(Cl)cc3)cc2N1 (stereo unspecified),-11.9% (inactive)
10,CC(=O)c1ccc(NC(=O)CSC(=S)N2CCCC2)cc1,-5.7% (inactive)
11,COc1ccc(-c2[nH]ncc2CN(C)Cc2cc(C)[nH]n2)c(F)c1,46.2% (inactive)
12,COc1cccc(NC(=S)NC(=O)c2c(Cl)c(C)nn2C)c1,12.5% (inactive)
13,CNc1ccc(SC#N)cc1,-10.5% (inactive)
14,CCOc1ccc2nc(C(=O)N3CCCC(C)C3)sc2c1 (stereo unspecified),1.7% (inactive)
15,C/C(CC(=O)Nc1ccc(Cl)cc1)=N\NC(=O)C(=O)NCCO,-12.4% (inactive)
16,Cc1ccc(S(=O)(=O)N2CCC(C(=O)N[C@@H](C)C(=O)NCc3ccco3)CC2)cc1,-10% (inactive)
17,O=C(CSc1nc(O)c(Cc2ccccc2)c(=O)[nH]1)Nc1nc2c(s1)CCCC2,-7.1% (inactive)
18,CCOc1cc(N2CCOCC2)c(OCC)cc1NC(=O)c1ccc(C)s1,-8.9% (inactive)
19,CC(C)c1ccc(Nc2nnc(SCC(=O)c3nnc(-c4ccccc4)o3)s2)cc1,-1.3% (inactive)
20,Cc1ccccc1NC(=O)c1nn(-c2ccc(F)c(F)c2)ccc1=O,-8.3% (inactive)
21,CCCN(CC1COc2ccccc2O1)C(=S)Nc1ccc(C)cc1 (stereo unspecified),-16% (inactive)
22,CCn1c(SCC(=O)Nc2nccs2)nnc1-c1ccco1,37.9% (inactive)
